Screening data: PubChem BioAssay, several laboratories
GRIN3A LBD mod: binders of NR3A ligand-binding domain, primary screen, biophysical, differential scanning fluorimetry, uHTS; 2.5% of 340,000 active; AID 1259313, 2017; Glutamate receptor ionotropic, NMDA 3A (GRIN3A) ligand-binding domain; Tm shift relative to glycine control, % at 25 µM; NR3A LBD differential scanning fluorimetry, Tm shift; 0% = protein alone, 100% = glycine-bound protein;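 active means melting temperature shift of at least 10% of the positive control shift, at one fixed dose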
FAS TE block: FAS thioesterase domain inhibitors, primary screen, biochemical, fluorescence intensity, uHTS. Fatty acid synthase (Homo sapiens), P49327. recombinant FAS-TE, OMFH fluorogenic substrate, fluorescence endpoint. inhibition, % at 15 µM. 0.67% of 360,000 active;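 active means compounds whose normalised, plate-corrected inhibition of enzyme fluorescence in the single-dose primary screen is 50% or more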;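 further: 0% = DMSO with enzyme and 100% = substrate without enzyme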
Target sequence (P49327 whole entry, looked up, the tested form may be a part): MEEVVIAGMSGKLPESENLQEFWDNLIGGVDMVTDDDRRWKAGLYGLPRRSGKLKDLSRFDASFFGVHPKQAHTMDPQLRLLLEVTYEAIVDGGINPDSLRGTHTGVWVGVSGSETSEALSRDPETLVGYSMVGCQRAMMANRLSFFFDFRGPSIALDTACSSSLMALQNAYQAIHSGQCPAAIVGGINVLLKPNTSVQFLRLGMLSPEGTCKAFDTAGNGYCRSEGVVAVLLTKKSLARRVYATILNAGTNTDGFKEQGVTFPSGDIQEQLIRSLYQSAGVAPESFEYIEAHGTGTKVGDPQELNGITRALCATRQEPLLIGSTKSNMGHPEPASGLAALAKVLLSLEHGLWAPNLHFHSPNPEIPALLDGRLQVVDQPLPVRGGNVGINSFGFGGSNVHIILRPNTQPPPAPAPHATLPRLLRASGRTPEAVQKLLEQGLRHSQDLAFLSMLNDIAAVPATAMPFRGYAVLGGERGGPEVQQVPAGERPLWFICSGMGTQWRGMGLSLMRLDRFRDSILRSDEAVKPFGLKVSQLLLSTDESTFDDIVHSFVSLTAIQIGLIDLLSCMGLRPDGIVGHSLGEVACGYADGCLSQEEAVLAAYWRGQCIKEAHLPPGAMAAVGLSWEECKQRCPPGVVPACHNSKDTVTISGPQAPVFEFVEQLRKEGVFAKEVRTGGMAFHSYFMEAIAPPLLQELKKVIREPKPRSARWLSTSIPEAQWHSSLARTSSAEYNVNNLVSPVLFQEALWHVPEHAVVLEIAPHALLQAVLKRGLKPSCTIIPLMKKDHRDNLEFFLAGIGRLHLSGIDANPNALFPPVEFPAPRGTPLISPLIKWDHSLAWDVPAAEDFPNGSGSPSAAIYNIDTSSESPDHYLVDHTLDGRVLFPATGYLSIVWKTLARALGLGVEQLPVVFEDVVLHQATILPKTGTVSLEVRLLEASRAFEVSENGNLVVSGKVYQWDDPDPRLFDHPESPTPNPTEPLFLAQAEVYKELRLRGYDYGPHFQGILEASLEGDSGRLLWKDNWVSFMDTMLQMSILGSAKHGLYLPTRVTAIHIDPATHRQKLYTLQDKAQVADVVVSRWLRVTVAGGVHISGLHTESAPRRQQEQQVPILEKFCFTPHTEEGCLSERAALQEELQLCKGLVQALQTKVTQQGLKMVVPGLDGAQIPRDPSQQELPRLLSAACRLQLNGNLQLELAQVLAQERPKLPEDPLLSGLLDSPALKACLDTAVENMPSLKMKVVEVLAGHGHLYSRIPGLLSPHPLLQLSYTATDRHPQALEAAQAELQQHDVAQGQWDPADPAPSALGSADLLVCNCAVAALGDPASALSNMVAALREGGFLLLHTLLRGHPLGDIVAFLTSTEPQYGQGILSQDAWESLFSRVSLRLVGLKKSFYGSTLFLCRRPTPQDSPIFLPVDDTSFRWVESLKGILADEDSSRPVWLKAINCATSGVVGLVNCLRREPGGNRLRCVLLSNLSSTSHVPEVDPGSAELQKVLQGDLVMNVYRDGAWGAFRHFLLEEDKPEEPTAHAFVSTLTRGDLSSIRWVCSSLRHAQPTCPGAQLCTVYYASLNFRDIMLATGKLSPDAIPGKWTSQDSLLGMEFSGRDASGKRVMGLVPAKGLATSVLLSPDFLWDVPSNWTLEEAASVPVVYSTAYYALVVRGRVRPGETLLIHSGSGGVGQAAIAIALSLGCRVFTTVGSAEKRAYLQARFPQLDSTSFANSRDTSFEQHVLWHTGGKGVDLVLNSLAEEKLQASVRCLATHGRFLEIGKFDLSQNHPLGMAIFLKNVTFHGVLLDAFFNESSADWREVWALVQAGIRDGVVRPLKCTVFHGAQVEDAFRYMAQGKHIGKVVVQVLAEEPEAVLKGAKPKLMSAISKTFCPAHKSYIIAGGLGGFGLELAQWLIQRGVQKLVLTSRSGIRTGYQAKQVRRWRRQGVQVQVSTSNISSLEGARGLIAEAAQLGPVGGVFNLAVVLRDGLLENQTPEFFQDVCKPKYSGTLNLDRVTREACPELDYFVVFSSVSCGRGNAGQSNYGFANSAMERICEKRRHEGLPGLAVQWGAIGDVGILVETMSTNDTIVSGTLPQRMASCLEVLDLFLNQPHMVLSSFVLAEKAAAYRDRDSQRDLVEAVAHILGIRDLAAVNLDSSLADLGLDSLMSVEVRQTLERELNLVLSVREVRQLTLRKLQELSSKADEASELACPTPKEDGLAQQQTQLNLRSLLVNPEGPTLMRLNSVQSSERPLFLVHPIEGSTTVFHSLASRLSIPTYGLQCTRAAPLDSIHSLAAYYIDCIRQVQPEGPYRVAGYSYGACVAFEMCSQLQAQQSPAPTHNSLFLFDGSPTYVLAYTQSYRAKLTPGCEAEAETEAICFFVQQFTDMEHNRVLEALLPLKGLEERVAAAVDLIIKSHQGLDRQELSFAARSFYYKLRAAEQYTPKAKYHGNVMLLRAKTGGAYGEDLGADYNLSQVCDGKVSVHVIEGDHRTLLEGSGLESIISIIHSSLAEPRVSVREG
MPTP inh: mitochondrial permeability transition pore inhibitors, primary screen, biochemical, isolated mouse mitochondria, absorbance | inhibition, % at 10 µM | AID 602449, 2012 | Ca2+ swelling absorbance, 30 min | 1.4% of 360,000 active;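 active means inhibition of 50% or more, scaled per plate between neutral and stimulator controls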;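 further: 0% = DMSO wells given calcium and 100% = 1 mM EGTA wells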
Myeloid diff MLP: induction of myeloid progenitor differentiation, primary screen, cell-based, flow cytometry, MLPCN library; ER-HoxA9 myeloid progenitors, lysozyme-GFP differentiation; calls only at 10 µM; 1% of 360,000 active;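 active means normalized GFP-positive differentiation at or above the plate's own cutoff, the solvent-only control mean plus 3 SD; inconclusive means no clear call, values can overlap the other calls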;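 further: cells exposed to compound for four days before flow analysis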
rCAG binder: binders of r(CAG) RNA repeats, primary screen, biochemical, fluorescence. inhibition, % at 3 µM. r(CAG) RNA repeat, TO-PRO-1 dye displacement fluorescence. 1.3% of 370,000 active;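 active means inhibition above the plate cutoff, the mean of all test compounds on that plate plus 3 SD, cut at about 35% in these data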;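 further: 0% = DMSO alone and 100% = 100 µM mitoxantrone as full dye displacement; higher means more dye released from RNA so lower well fluorescence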
Numbers without * were called inactive; i = inactive; ? = inconclusive; . = no result shown; + = active, no number. Only some compounds are listed: those with a hit (about 5.7% of all), similar ones and a draw of the others.

SMILES	GRIN3A LBD mod	FAS TE block	MPTP inh	Myeloid diff MLP	rCAG binder
COC(=O)c1cc2c(c3c4cc(F)ccc4n(S(=O)(=O)c4ccccc4)c13)C(=O)N(Cc1ccccc1)C2	.	.	.	.	12
C[n+]1c(-c2ccccc2)cc2c(=Cc3ccc([N+](=O)[O-])cc3)c3ccccc3n21	14*	25	-3	?	11
CCc1ccc(NS(=O)(=O)c2ccc3[nH]cc(C(=O)N4CCCCC4)c(=O)c3c2)cc1	-2	-5	-1	i	6
O=C(CSc1n[nH]c(-c2ccco2)n1)Nc1ccc(Br)cc1	14*	-5	-1	i	10
COc1cc(-c2cc(-c3ccccc3)nc(SCC(=O)Nc3nccs3)c2C#N)cc(OC)c1OC	-1	18	1	+	8
N#C/C(=C\c1ccc(OC(=O)c2ccc(Br)s2)cc1)c1nc2ccccc2[nH]1	26*	-8	2	i	2
O=C(CNSc1ccc([N+](=O)[O-])cc1[N+](=O)[O-])OCc1ccccc1	.	.	.	.	6
CC(=O)c1ccc2c(c1)N(CCCN1CCC(CCO)CC1)c1ccccc1S2	-1	-3	0	i	0
COc1ccc([N+](=O)[O-])cc1NC(=O)COC(=O)c1ccccc1C(=O)c1ccccc1	-8	28	0	i	0
COc1cc(/C=C(\C#N)C(=O)c2ccc(O)c(O)c2)cc(I)c1O	2	-1	3	+	40*
Cc1ccc(C)c(Cn2nnc3c(=O)[nH]c(C4CCN(S(=O)(=O)c5ccc(S(=O)(=O)N(C)C)cc5)CC4)nc32)c1	4	17	0	i	5
Clc1ccc(-c2cn3cc(Br)ccc3n2)cc1Cl	-26	-1	1	i	12
COC(=O)C1=C(C)N(CC(C)C)C(=S)NC1c1ccc(Cl)cc1 (stereo not given)	.	.	.	.	0
COc1cc2c(cc1NC(=O)CSc1ccccc1)oc1ccccc12	35*	37	1	i	11
COc1ccc2nc(NC(=O)CNS(=O)(=O)c3cccs3)sc2c1	4	-3	1	i	9
COc1ccccc1NC(=O)c1ccccc1NC(=O)c1ccccn1	0	8	-1	i	1
CN(/N=C/c1c[nH]c2ccccc12)c1cnn(-c2ccc(F)c(Cl)c2)c(=O)c1Cl	259*	-7	1	i	4
COC(=O)c1cccc(NC(=O)/C=C/c2cccc([N+](=O)[O-])c2)c1	17*	20	-2	i	4
COC(=O)C1=C(C)NC2=C(C(=O)CC(c3cccs3)C2)C1c1ccsc1 (stereo not given)	-1	7	5	i	3
CN1CCCCC(NC(=O)COCc2ccccc2)C1=O (stereo not given)	.	.	.	.	2
Nc1nn2cc(-c3ccc(Br)cc3)nc2c2ccccc12	27*	27	0	i	28
COc1cccc(-c2nc(-c3ccc(NC(=O)c4ccncc4)cc3)no2)c1	24*	1	39	i	4
CCOc1ccccc1N1CCN(C(=O)c2cc(-c3cccnc3)nc3c(Cl)cccc23)CC1	-3	13	0	+	.
Nc1ccc(-c2cc(-c3cccc(N)c3)nc(-c3ccccc3)n2)cc1	22*	1	1	i	15
O=C(Nc1ccccc1)c1nc[nH]c1C(=O)NCCCCNC(=O)c1[nH]cnc1C(=O)Nc1ccccc1	7	0	-1	i	2
SMILES	GRIN3A LBD mod	FAS TE block	MPTP inh	Myeloid diff MLP	rCAG binder
CCOC(=O)[C@]12CCCC3=C1N(CCC3)C(=O)[C@@H](CC(=O)N1CCOCC1)C2	.	.	.	.	3
CCOC(=O)c1c(C2COc3ccccc3O2)csc1NC(=O)c1ccccc1 (stereo not given)	11*	26	3	i	1
CS(=O)(=O)NC1c2cccc3cccc(c23)C1Sc1nncn1/N=C/c1ccco1 (stereo not given)	20*	-2	0	i	-2
C=CCOc1ccccc1CN(C(=O)CCl)c1ccc2c(c1)OCO2	-1	6	0	+	2
CCn1ncc(/C=C2/SC(=S)NC2=O)c1C	12*	-8	1	i	2
COc1ccc(C)cc1S(=O)(=O)Nc1ccc2c(c1)OCO2	-2	-4	-1	i	0
Cc1ncc(CO)c(/C=N/NC(=O)c2ccc(O)cc2)c1O	5	-6	-2	i	0
COc1ccc(S(=O)(=O)N2CCCC2CNC(=O)C(=O)NC2CCCCCC2)cc1 (stereo not given)	17*	5	0	i	-9
O=C(Cn1c2c(sc1=O)C1c3ccccc3OCC1CS2)Nc1ccc(Cl)c(Cl)c1 (stereo not given)	24*	5	15	i	10
Cc1ccc(/C=N/Nc2cccc3cccnc23)c(O)c1	10*	29	1	i	5
O=C(O)c1cc(N/N=C/c2c[nH]c3ccccc23)ccc1Cl	22*	0	-2	.	16
Nc1ccc(C(=O)N/N=C/c2cccc(Oc3ccccc3)c2)cc1	10*	4	0	i	1
Oc1cc2c(cc1C(c1ccc(Cl)c(Cl)c1)N1CCCC1)OCO2 (stereo not given)	40*	18	0	i	10
C[C@@H]1CN([C@H](C)CO)C(=O)c2c(c3ccccc3n2C)-c2ccccc2CO[C@H]1CN(C)C(=O)NC1CCCCC1	.	1	0	i	3
O=C(c1ccc(S(=O)(=O)N2CCCC2)cc1)N1CCCCC1	1	-6	-3	i	-3
COc1cccc(Nc2nc(N)nc(-c3oc4ccccc4c3C)n2)c1	17*	26	1	i	18
CCOC(=O)c1sc(NC(=O)c2ccccc2OC)nc1C	2	4	-1	i	0
CCC(=O)N(C)/C=C1\Sc2ccccc2C1=O	2	-6	2	i	-3
COc1ccc(N=C(N)N=C(N)N)c(OC)c1	5	-9	-1	i	-1
C#CCOCCOCCOCCNc1nc(N2CCN(C(=O)CCCCCCCCCCNC(=O)[C@H](CCCCN)n3cc(CCO)nn3)CC2)nc(N2CCN(C(=O)CCCCCCCCCCNC(=O)[C@H](CCCN=C(N)N)n3cc(C[C@@H](C)CC)nn3)CC2)n1	26*	-25	-12	i	.
CC(=O)NC(c1ccc([N+](=O)[O-])cc1)c1c(O)ccc2ccccc12 (stereo not given)	-7	21	12	i	2
O=C(NCCCN1CCOCC1)c1ccc(Sc2ccccc2Cl)c([N+](=O)[O-])c1	18*	1	2	i	-5
CN1C(=O)c2cccc3c(S(=O)(=O)NCCc4ccccc4)ccc1c23	16*	10	0	i	5
O=C(/C=C/c1ccco1)Nc1ccc(-c2nc3ccccc3[nH]2)cc1	30*	-3	2	i	10
CCCCNS(=O)(=O)CC1NCCc2ccccc21 (stereo not given)	.	.	.	.	3
COC(=O)c1ccc(CNC(=O)c2ccccc2C(=O)NCC2(CBr)OCCO2)cc1	.	-3	0	i	-1
